Test results as given in PubChem BioAssay (EPA / NIEHS).
The source made the active and inactive calls. The calls were made as follows: active = hit-call score of the fitted dose curve at least 0.9, where 1 is the maximum; inactive = score below 0.9.

assay: APR_HepG2_MitoticArrest_72hr: Apredica 72-hour HepG2 Assay for Mitotic Arrest (AID 2282918); conditions: high-content imaging, actives raise or lower the signal
In short: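 HepG2 cells treated 72 h at 0.39–200 uM, 0.5% DMSO final; formaldehyde-fixed, stained with Hoechst 33342 and phospho-histone H3 antibody, imaged by high-content fluorescence; bidirectional fit versus DMSO.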

Structure (SMILES)	outcome	AC50
COCC(C)O (stereo not given)	inactive	
OC1CCCCC1	inactive	
O=[N+]([O-])c1ccc(O)cc1	inactive	
CC(C)(C)c1cc(C(C)(C)C)c(O)c(C(C)(C)C)c1	inactive	
O=C(OCCOCCOC(=O)c1ccccc1)c1ccccc1	inactive	
CCC(C)(C)C1CCC(O)CC1 (stereo not given)		102 µM (active)
Cc1cc(CCN2CCN(c3nsc4ccccc34)CC2)cc2c1NC(=O)CC2(C)C		39.7 µM (active)
c1ccc2cc3c(ccc4ccccc43)cc2c1		27.6 µM (active)
CCCOC(=O)c1ccc(O)cc1	inactive	
CN1CCC[C@H]1c1cccnc1	inactive	
NC(=O)N(O)[C@@H]1C=C[C@H](Oc2cccc(Oc3ccc(F)cc3)c2)C1		85.4 µM (active)
COC(=O)CCCCC(=O)OC	inactive	
CC(O)CO (stereo not given)	inactive	
O=C(O)Cc1cc(I)c(Oc2cc(I)c(O)c(I)c2)c(I)c1	inactive	
CC(=O)CC(C)(C)O		0.45 µM (active)
CCN(CC)CCNc1ccc(CNC=O)c2sc3ccc(OC)cc3c(=O)c12		5 µM (active)
CCCCC(CC)COC(=O)CCCCC(=O)OCc1ccccc1 (stereo not given)	inactive	
CC#C[C@]1(O)CC[C@H]2[C@@H]3CCC4=CC(=O)CCC4=C3[C@@H](c3ccc(N(C)C)cc3)C[C@@]21C	inactive	
c1ccc2c(c1)Cc1ccccc1-2	inactive	
CCCCCCCCOC(=O)CCCCCCCCC(=O)OCCCCCCCC	inactive	

assay: APR_HepG2_MicrotubuleCSK_72hr: Apredica 72-hour HepG2 Assay for Microtubule CSK Stabilty (AID 2282919); conditions: HepG2 microtubule cytoskeleton, high-content imaging, actives raise or lower the signal
In short: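 HepG2 human liver cells were dosed for 72 h at ten concentrations from 0.39 to 200 uM in duplicate (0.5% v/v DMSO final). Fixed, permeabilized cells were immunostained for alpha-tubulin (Cy5) with a Hoechst counterstain and imaged at 20x.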

Structure (SMILES)	AC50	outcome
CC(C)(C)CC(C)(C)c1ccc(O)c(-n2nc3ccccc3n2)c1	47.9 µM (active)	
CC(=O)NC1(c2cccc(F)c2)CCN(CC[C@@]2(c3ccc(Cl)c(Cl)c3)CN(c3ccccc3)C(=O)CO2)CC1	37.7 µM (active)	
CCc1ccc(CCOc2ccc(CC3SC(=O)NC3=O)cc2)nc1 (stereo not given)		inactive
CCOC(=O)CC(O)(CC(=O)OCC)C(=O)OCC		inactive
Oc1cc2ccccc2c2ccccc12	8.21 µM (active)	
CC[C@H](C)[C@@H](C(=O)O)n1sc2ccccc2c1=O		inactive
CCCCC[C@H](O)CC(=O)CCc1ccc(O)c(OC)c1		inactive
CN1CCN(c2ccccc2/C=C2\SCCN(c3ccc(Cl)c(Cl)c3)C2=O)CC1	23.5 µM (active)	
Cc1oc(-c2ccccc2)nc1CCOc1ccc(C[C@H](Nc2ccccc2C(=O)c2ccccc2)C(=O)O)cc1		inactive
CCc1nn(C2CCCCC2)c2cc(C3(C#N)CCC(C(=O)O)CC3)ccc12 (stereo not given)		inactive
CC[C@H](c1ccc(O)cc1)[C@@H](CC)c1ccc(O)cc1		inactive
N#C[C@@H]1CC(F)(F)CN1C(=O)CNC1CC2CCC(C1)N2c1ncccn1 (stereo not given in full)		inactive
CCCCCCCCCCCCc1ccccc1S(=O)(=O)O		inactive
OCCC(F)(F)C(F)(F)C(F)(F)C(F)(F)C(F)(F)C(F)(F)C(F)(F)C(F)(F)F		inactive
C[C@@H]1C[C@H]2[C@@H]3CCC4=CC(=O)C=C[C@]4(C)[C@@]3(F)[C@@H](O)C[C@]2(C)[C@@]1(O)C(=O)COP(=O)(O)O		inactive
COCC(C)O (stereo not given)		inactive
OC1CCCCC1		inactive
O=[N+]([O-])c1ccc(O)cc1		inactive

Structure (SMILES)	AC50	outcome
CC(C)(C)c1cc(C(C)(C)C)c(O)c(C(C)(C)C)c1		inactive
O=C(OCCOCCOC(=O)c1ccccc1)c1ccccc1		inactive
CCC(C)(C)C1CCC(O)CC1 (stereo not given)		inactive
Cc1cc(CCN2CCN(c3nsc4ccccc34)CC2)cc2c1NC(=O)CC2(C)C	37.6 µM (active)	
c1ccc2cc3c(ccc4ccccc43)cc2c1		inactive
CCCOC(=O)c1ccc(O)cc1		inactive
CN1CCC[C@H]1c1cccnc1		inactive
NC(=O)N(O)[C@@H]1C=C[C@H](Oc2cccc(Oc3ccc(F)cc3)c2)C1		inactive
COC(=O)CCCCC(=O)OC		inactive
CC(O)CO (stereo not given)		inactive
O=C(O)Cc1cc(I)c(Oc2cc(I)c(O)c(I)c2)c(I)c1		inactive
CC(=O)CC(C)(C)O	0.0173 µM (active)	
CCN(CC)CCNc1ccc(CNC=O)c2sc3ccc(OC)cc3c(=O)c12		inactive
CCCCC(CC)COC(=O)CCCCC(=O)OCc1ccccc1 (stereo not given)		inactive
CC#C[C@]1(O)CC[C@H]2[C@@H]3CCC4=CC(=O)CCC4=C3[C@@H](c3ccc(N(C)C)cc3)C[C@@]21C		inactive
c1ccc2c(c1)Cc1ccccc1-2		inactive
CCCCCCCCOC(=O)CCCCCCCCC(=O)OCCCCCCCC		inactive

assay: APR_HepG2_P-H2AX_24hr: Apredica 24-hour HepG2 Assay for H2AX Phosphorylation (AID 2282920); conditions: high-content imaging, actives raise or lower the signal
In short: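 HepG2 cells dosed 24 h at 0.39–200 uM (10 points, duplicate, 0.5% DMSO final). Formaldehyde-fixed and permeabilized, then immunostained for phospho-H2A.x with Hoechst. Fluorescence quantified by high-content imaging, fitted bidirectionally versus DMSO.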

Structure (SMILES)	AC50	outcome
CC(C)(C)CC(C)(C)c1ccc(O)c(-n2nc3ccccc3n2)c1	78.4 µM (active)	
CC(=O)NC1(c2cccc(F)c2)CCN(CC[C@@]2(c3ccc(Cl)c(Cl)c3)CN(c3ccccc3)C(=O)CO2)CC1	39.3 µM (active)	
CCc1ccc(CCOc2ccc(CC3SC(=O)NC3=O)cc2)nc1 (stereo not given)		inactive
CCOC(=O)CC(O)(CC(=O)OCC)C(=O)OCC		inactive
Oc1cc2ccccc2c2ccccc12	3.28 µM (active)	
CC[C@H](C)[C@@H](C(=O)O)n1sc2ccccc2c1=O		inactive
CCCCC[C@H](O)CC(=O)CCc1ccc(O)c(OC)c1		inactive
CN1CCN(c2ccccc2/C=C2\SCCN(c3ccc(Cl)c(Cl)c3)C2=O)CC1	32.7 µM (active)	
Cc1oc(-c2ccccc2)nc1CCOc1ccc(C[C@H](Nc2ccccc2C(=O)c2ccccc2)C(=O)O)cc1	81.7 µM (active)	
CCc1nn(C2CCCCC2)c2cc(C3(C#N)CCC(C(=O)O)CC3)ccc12 (stereo not given)		inactive
CC[C@H](c1ccc(O)cc1)[C@@H](CC)c1ccc(O)cc1		inactive
N#C[C@@H]1CC(F)(F)CN1C(=O)CNC1CC2CCC(C1)N2c1ncccn1 (stereo not given in full)		inactive
CCCCCCCCCCCCc1ccccc1S(=O)(=O)O	119 µM (active)	
OCCC(F)(F)C(F)(F)C(F)(F)C(F)(F)C(F)(F)C(F)(F)C(F)(F)C(F)(F)F	26.8 µM (active)	
C[C@@H]1C[C@H]2[C@@H]3CCC4=CC(=O)C=C[C@]4(C)[C@@]3(F)[C@@H](O)C[C@]2(C)[C@@]1(O)C(=O)COP(=O)(O)O	16 µM (active)	
COCC(C)O (stereo not given)		inactive
OC1CCCCC1		inactive
O=[N+]([O-])c1ccc(O)cc1		inactive

Structure (SMILES)	AC50	outcome
CC(C)(C)c1cc(C(C)(C)C)c(O)c(C(C)(C)C)c1		inactive
O=C(OCCOCCOC(=O)c1ccccc1)c1ccccc1		inactive
CCC(C)(C)C1CCC(O)CC1 (stereo not given)	114 µM (active)	
Cc1cc(CCN2CCN(c3nsc4ccccc34)CC2)cc2c1NC(=O)CC2(C)C	22 µM (active)	
c1ccc2cc3c(ccc4ccccc43)cc2c1	51 µM (active)	
CCCOC(=O)c1ccc(O)cc1		inactive
CN1CCC[C@H]1c1cccnc1		inactive
NC(=O)N(O)[C@@H]1C=C[C@H](Oc2cccc(Oc3ccc(F)cc3)c2)C1	103 µM (active)	
COC(=O)CCCCC(=O)OC		inactive
CC(O)CO (stereo not given)		inactive
O=C(O)Cc1cc(I)c(Oc2cc(I)c(O)c(I)c2)c(I)c1		inactive
CC(=O)CC(C)(C)O	19.8 µM (active)	
CCN(CC)CCNc1ccc(CNC=O)c2sc3ccc(OC)cc3c(=O)c12	5.94 µM (active)	
CCCCC(CC)COC(=O)CCCCC(=O)OCc1ccccc1 (stereo not given)		inactive
CC#C[C@]1(O)CC[C@H]2[C@@H]3CCC4=CC(=O)CCC4=C3[C@@H](c3ccc(N(C)C)cc3)C[C@@]21C		inactive
c1ccc2c(c1)Cc1ccccc1-2		inactive
CCCCCCCCOC(=O)CCCCCCCCC(=O)OCCCCCCCC		inactive
